In the library only some 1.1% were active in any assay of this set; here they are far more common.
TbPYK inhibitor: T. brucei pyruvate kinase inhibition; Q57TT1; TbPYK enzyme, Kinase-Glo Plus ATP luminescence, 45 min; actives 0.12% (n = 410,000); Potency, µM (highest dose often 76.8 µM), without a hit: at the top dose activity, negative = inhibition, actives largely listed as inhibitors; note: % is set by controls: 0 for no effect and ±100 for the full control effect; nearly all actives have a fitted effect of over 50% in size
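TbPYK + substrate in 50 mM TEA pH 7.2, 100 mM KCl, 10 mM MgCl2, 0.05% BSA, 0.01% Tween-20; cpd pinned; ADP 130 uM final; 45 min RT; Kinase-Glo Plus 10 min; luminescence endpoint.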
SARS PLP yeast: inhibitors of SARS-CoV papain-like protease in yeast; AID 485353; actives 0.19% (n = 330,000); Potency, µM (top dose mostly 32.9 µM), for inactives: at the top dose activity, positive = growth rescue, usual class: activators; S. cerevisiae expressing SARS-CoV PLpro, growth rescue; calls by dose curve; note: 0% is about no effect; nearly all actives have a fitted effect of over 55% in size
Giardia FBPA inh-1: blocks Giardia fructose-bisphosphate aldolase activity. A8B2U2. purified Giardia FBPA. Potency, µM (series often up to 59.6 µM), for the others: at the highest dose activity, negative = inhibition, most hits filed as inhibitors. actives 0.71% (n = 290,000). AID 2451; note: % is set by controls: 0 for no effect and ±100 for the full control effect; nearly all actives have a fitted effect of over 55% in size
Target sequence (A8B2U2 whole entry, looked up): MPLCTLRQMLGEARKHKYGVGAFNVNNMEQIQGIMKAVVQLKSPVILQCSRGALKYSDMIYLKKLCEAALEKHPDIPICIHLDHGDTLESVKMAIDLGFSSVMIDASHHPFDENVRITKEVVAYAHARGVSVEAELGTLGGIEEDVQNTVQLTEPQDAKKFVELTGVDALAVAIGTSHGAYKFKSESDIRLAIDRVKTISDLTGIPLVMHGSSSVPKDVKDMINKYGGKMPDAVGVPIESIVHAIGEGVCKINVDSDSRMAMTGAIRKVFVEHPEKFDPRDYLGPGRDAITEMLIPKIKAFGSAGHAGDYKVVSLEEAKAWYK
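Giardia FBPA (40 nM reagent) was preincubated 10 min at RT with compound (up to 57.5 uM final), then substrate plus GAPDH/TPI/NAD/arsenate coupling system with diaphorase/resazurin was added; resorufin fluorescence (525/598 nm) was read after 20 min.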
RE007 growth inh: less growth of the S. pombe RE007 Vpr strain; S. pombe RE007 Vpr strain, BacTiter-Glo ATP luminescence, 24 h; actives 0.21% (n = 360,000); Potency, µM (top dose mostly 92.2 µM), for the others: top-dose activity change, negative = less growth, actives largely listed as inhibitors; AID 651644; active = well fitted falling curve with a large enough effect; inconclusive = small, poorly fitted or top-dose-only effect; inactive = no such curve, though single readings can be large or run the other way; note: % is set by controls: 0 for no effect and ±100 for the full control effect; nearly all actives have a fitted effect of over 50% in size
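Fission yeast strain RE007, carrying one chromosomally integrated HIV-1 vpr copy, was seeded at OD 0.01 in PMG+AL medium with 23 nL pinned compound. After 24 h at 30 °C and 99% humidity, viability was read by BacTiter-Glo luminescence.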
LmPK inhibitor: blocks Leishmania mexicana pyruvate kinase activity; purified LmPK, Kinase-Glo ATP luminescence, 1 h; actives 0.37% (n = 290,000); Potency, µM (doses to about 57.5 µM), for inactives: top-dose activity change, negative = inhibition, actives largely listed as inhibitors; note: % is set by controls: 0 for no effect and ±100 for the full control effect
Target sequence (Q27686 whole entry, looked up): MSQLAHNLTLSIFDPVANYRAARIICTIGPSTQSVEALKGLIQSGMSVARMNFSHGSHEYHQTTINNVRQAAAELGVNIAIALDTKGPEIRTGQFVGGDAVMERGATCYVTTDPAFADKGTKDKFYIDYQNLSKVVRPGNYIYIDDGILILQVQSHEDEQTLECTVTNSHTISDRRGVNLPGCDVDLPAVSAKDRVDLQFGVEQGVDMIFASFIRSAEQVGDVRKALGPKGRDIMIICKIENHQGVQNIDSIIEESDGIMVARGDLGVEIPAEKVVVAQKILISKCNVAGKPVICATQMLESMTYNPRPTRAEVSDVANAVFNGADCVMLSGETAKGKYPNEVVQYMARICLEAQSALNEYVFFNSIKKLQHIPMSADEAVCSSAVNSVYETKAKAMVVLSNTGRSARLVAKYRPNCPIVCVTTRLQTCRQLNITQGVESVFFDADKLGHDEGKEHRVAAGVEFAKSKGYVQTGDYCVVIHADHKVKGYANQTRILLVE
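Kinase-Glo luminescence read after 1 h RT reaction of 0.1 nM LmPK with 0.5 mM PEP and 0.1 mM ADP. Activity scaled between uninhibited and enzyme-free controls.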
Giardia growth: Giardia lamblia growth inhibition; Giardia lamblia trophozoite growth inhibition; shares compounds with Giardia FBPA inh-1; actives 5% (n = 1,500); Potency, µM (series often up to 57.5 µM), inactives show at the top dose activity change, negative = inhibition, usual class: inhibitors; AID 2785;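 note: trophozoites exposed to compound for 48 h at 37 °C; % is set by controls: 0 for no effect and ±100 for the full control effect; nearly all actives have a fitted effect of over 70% in size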
Mammalian tox: toxic to mammalian cells in Giardia aldolase counter-screen. shares compounds with Giardia FBPA inh-1. mammalian cell viability counter-screen, qHTS. Potency, µM (highest dose often 57.5 µM), inactives show top-dose viability change, negative = toxicity, usual class: inhibitors. actives 4% (n = 1,500). AID 2786;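 note: Chinese hamster ovary cells used as mammalian cytotoxicity surrogate; viability measured as cellular ATP by luminescence; compound exposure lasted 48 h before reading; % is set by controls: 0 for no effect and ±100 for the full control effect; nearly all actives have a fitted effect of over 60% in size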
Giardia FBPA inh-2: confirmation of Giardia fructose-bisphosphate aldolase inhibitors; actives 5% (n = 1,500); Potency, µM (titrated, usually from 57.5 µM), for inactives: at the top dose activity change, negative = inhibition, most hits filed as inhibitors; purified Giardia aldolase enzyme activity, qHTS; shares compounds with Giardia FBPA inh-1; note: % is set by controls: 0 for no effect and ±100 for the full control effect; nearly all actives have a fitted effect of over 45% in size
Rabbit aldolase: rabbit FBP aldolase inhibition by Giardia aldolase hits | shares compounds with Giardia FBPA inh-1 | Rabbit muscle FBPA enzyme inhibition, selectivity counter-screen | Potency, µM (highest dose often 57.5 µM), for inactives: at the top dose activity, negative = inhibition, most hits filed as inhibitors | actives 4% (n = 1,500) | AID 2794; note: % is set by controls: 0 for no effect and ±100 for the full control effect; nearly all actives have a fitted effect of over 60% in size
GAPDH coupling: GAPDH inhibition flagged for Giardia aldolase hits; AID 2795; GAPDH coupling enzyme counterscreen, biochemical, qHTS; shares compounds with Giardia FBPA inh-1; actives 6% (n = 1,500); Potency, µM (highest dose often 57.5 µM), without a hit: at the highest dose activity change, negative = inhibition, usual class: inhibitors; note: % is set by controls: 0 for no effect and ±100 for the full control effect; nearly all actives have a fitted effect of over 55% in size
An asterisk follows results filed as active; [ ] = remark or other dose. Unless noted, calls come from the whole dose curve; as a rule, active = well fitted curve in the direction sought with a large enough effect; inconclusive = small, poorly fitted or top-dose-only effect, or another doubt; inactive = no such curve, though single readings can be large; an effect the other way counts as inactive or inconclusive. Potency is the fitted concentration of half-maximal effect.

What do the screens show for `CC1(C)N=C(c2ccc(Cl)cc2)C(=O)N1`?
TbPYK inhibitor: -2%; SARS PLP yeast: 1%; Giardia FBPA inh-1: 6%; RE007 growth inh: -2%; LmPK inhibitor: -4%

What do the screens show for `COC(=O)c1cccc(NC(=O)c2onc3c2CCCC3)c1`?
TbPYK inhibitor: -26%; SARS PLP yeast: -24%; Giardia FBPA inh-1: -1%; RE007 growth inh: inconclusive; LmPK inhibitor: inconclusive

Results for O=C(O)Cn1cnc2c(=S)nc[nH]c21 ?
TbPYK inhibitor: inconclusive; SARS PLP yeast: 0%; Giardia FBPA inh-1: 3.5µM*; RE007 growth inh: 1%; LmPK inhibitor: 1%; Giardia growth: -4%[38.3 µM]; Mammalian tox: -4%; Giardia FBPA inh-2: -4%; Rabbit aldolase: -4%; GAPDH coupling: -8%

What do the screens show for `CCn1c(SCC(=O)c2ccc(O)c(O)c2)nnc1-c1ccccc1`?
TbPYK inhibitor: 5%; SARS PLP yeast: 0%; Giardia FBPA inh-1: 2.2µM*; RE007 growth inh: 18%; LmPK inhibitor: -3%; Giardia growth: -20%; Mammalian tox: -15%; Giardia FBPA inh-2: -27%; Rabbit aldolase: -29%; GAPDH coupling: -1%

Results for CCN(CC(=O)Nc1cccc(OC)c1)C(=O)C1CCN(C(=O)Nc2ccccc2)CC1 ?
TbPYK inhibitor: -3%; SARS PLP yeast: -2%; Giardia FBPA inh-1: 1%; RE007 growth inh: 20%; LmPK inhibitor: -1%

What do the screens show for `COc1cc(/C=C(\C#N)C(=O)c2c[nH]c3ccccc23)cc(OC)c1O`?
TbPYK inhibitor: -3%; SARS PLP yeast: 2%; Giardia FBPA inh-1: 7.9µM*; RE007 growth inh: 3%; LmPK inhibitor: 6%[11.5 µM]; Giardia growth: -18%; Mammalian tox: 3%; Giardia FBPA inh-2: 2µM*; Rabbit aldolase: inconclusive; GAPDH coupling: inconclusive

What do the screens show for `O=C(N/N=C/c1ccccn1)c1cc(-c2ccccc2)nc2ccccc12`?
TbPYK inhibitor: -1%; SARS PLP yeast: -4%; Giardia FBPA inh-1: 14µM*; RE007 growth inh: 12%; LmPK inhibitor: 2%; Giardia growth: 24%; Mammalian tox: inconclusive; Giardia FBPA inh-2: 10%; Rabbit aldolase: 7%; GAPDH coupling: -2%

How did COCCNC(=S)NNc1cccc(C(=O)O)c1 do in these assays?
TbPYK inhibitor: -12%; SARS PLP yeast: 1%; Giardia FBPA inh-1: 8.9µM*; RE007 growth inh: -13%; LmPK inhibitor: 1%[11.5 µM]; Giardia growth: -1%[38.3 µM]; Mammalian tox: 4%; Giardia FBPA inh-2: 0%; Rabbit aldolase: 1%; GAPDH coupling: -13%

Results for COC(=O)c1sccc1NC(=O)Nc1ccccc1C ?
TbPYK inhibitor: -8%; SARS PLP yeast: 0%; RE007 growth inh: -8%; LmPK inhibitor: 1%

What do the screens show for `NC1=NN=C(N2N=C(c3ccc(Br)cc3)CC2(O)C(F)(F)F)n2ncnc2C1` (stereo unspecified)?
TbPYK inhibitor: 5%; SARS PLP yeast: 2%; Giardia FBPA inh-1: inconclusive; RE007 growth inh: 6%; LmPK inhibitor: 0%; Giardia growth: 14%[38.3 µM]; Mammalian tox: -1%; Giardia FBPA inh-2: 3%; Rabbit aldolase: 1%; GAPDH coupling: -15%

What do the screens show for `CCC(=O)N1CCc2cc(S(=O)(=O)NC(C(=O)NCCc3ccc(OC)c(OC)c3)C(C)C)ccc21` (stereo unspecified)?
TbPYK inhibitor: 0%

What do the screens show for `Cc1ccc(Sc2ccc(N3CCC(C(=O)Nc4cc(C)cc(C)c4)CC3)nn2)cc1`?
TbPYK inhibitor: 1%

Results for C=CCNC(=S)/C(=C(\[O-])c1ccc(Cl)cc1)[n+]1ccccc1 ?
TbPYK inhibitor: -11%; SARS PLP yeast: 0%; Giardia FBPA inh-1: 13µM*; RE007 growth inh: -10%; LmPK inhibitor: 2%; Giardia growth: -21%; Mammalian tox: 4%; Giardia FBPA inh-2: -2%; Rabbit aldolase: 7%; GAPDH coupling: -2%

How did COc1cc(OC)cc(C(=O)NC(=S)Nc2nnn(C)n2)c1 do in these assays?
TbPYK inhibitor: -6%; SARS PLP yeast: 2%; Giardia FBPA inh-1: 3.5µM*; RE007 growth inh: -6%; LmPK inhibitor: -9%; Giardia growth: -18%[38.3 µM]; Mammalian tox: -5%; Giardia FBPA inh-2: 3%; Rabbit aldolase: 9%; GAPDH coupling: 10%

What do the screens show for `Cc1ccccc1NNC(=O)C(=O)NNc1ccccc1C`?
TbPYK inhibitor: 6%; SARS PLP yeast: 0%; Giardia FBPA inh-1: 16µM*; RE007 growth inh: 33%; LmPK inhibitor: 2%; Giardia growth: inconclusive; Mammalian tox: -6%; Giardia FBPA inh-2: -11%; Rabbit aldolase: 5%; GAPDH coupling: 8%

How did Cc1ncoc1C(=O)Nc1ncc([N+](=O)[O-])s1 do in these assays?
TbPYK inhibitor: inconclusive; SARS PLP yeast: 4%; Giardia FBPA inh-1: 18µM*; RE007 growth inh: inconclusive; LmPK inhibitor: inconclusive; Giardia growth: inconclusive; Mammalian tox: -18%; Giardia FBPA inh-2: 1%; Rabbit aldolase: 2%; GAPDH coupling: 11%

Results for CC1NC(=O)C(N)CNC(=O)C(C2CCN=C(N)N2)NC(=O)/C(=C/NC(N)=O)NC(=O)C(CNC(=O)CC(N)CCCN)NC1=O (stereo unspecified) ?
TbPYK inhibitor: -2%[33.2 µM]; Giardia FBPA inh-1: 6%

What do the screens show for `COC(=O)/C(=C/Nc1cccc2ccccc12)[N+](=O)[O-]`?
TbPYK inhibitor: -10%; SARS PLP yeast: -15%; Giardia FBPA inh-1: inconclusive; RE007 growth inh: -1%; LmPK inhibitor: 27%; Giardia growth: -19%[38.3 µM]; Mammalian tox: -15%; Giardia FBPA inh-2: inconclusive; Rabbit aldolase: inconclusive; GAPDH coupling: inconclusive

What do the screens show for `CC1=C(C(=O)O)N2C(=O)C(NC(=O)c3c(F)cccc3F)C2SC1` (stereo unspecified)?
TbPYK inhibitor: 3%; SARS PLP yeast: 1%; RE007 growth inh: 19%

How did COc1ccc2c(c1OC)C(=O)N(c1nc(SC)n[nH]1)C2=O do in these assays?
TbPYK inhibitor: -3%; SARS PLP yeast: -3%; Giardia FBPA inh-1: 16µM*; RE007 growth inh: -4%; LmPK inhibitor: -9%; Giardia growth: 19%; Mammalian tox: 6%; Giardia FBPA inh-2: -2%; Rabbit aldolase: 2%; GAPDH coupling: -18%

From PubChem
